About 710 (0.99%) of roughly 72,000 compounds were called active. Roughly 7% stayed inconclusive and do not appear here. This excerpt belongs to a sample that is enriched for actives. Values without a mark were called inactive. Calls come from the whole dose curve; as a rule, active = well fitted inhibition curve with a large enough effect; inconclusive = small, poorly fitted or top-dose-only effect; inactive = no such curve, though single readings can be large or run the other way.
Experiment: qHTS Assay for Inhibitors of the ERK Signaling Pathway using a Homogeneous Screening Assay; note: nearly all actives have a fitted effect of over 55% in size
Conditions: HEK293-V1b, vasopressin-stimulated pERK AlphaScreen; series mostly up to 57.5 µM; activity, negative = inhibition: at the top concentration
Text: qHTS Assay for Inhibitors of the ERK Signaling Pathway using a Homogeneous Screening Assay; note: nearly all actives have a fitted effect of over 55% in size
NIH Chemical Genomics Center [NCGC]
NIH Molecular Libraries Screening Centers Network [MLSCN]
Assay Submitter (PI): Dr. Wei Zheng, NCGC/NIH
The Ras/extracellular-signal-regulated kinase (ERK) mitogen activated protein (MAP) kinase signaling pathway (ERK1/2 cascade) plays is a key role in transmitting signals from the cell surface to the nucleus (Nishida and Gotoh 1993; Chang and Karin, 2001). The cascade is initiated by the small G-protein Ras, which recruits Raf […], where activation occurs. Alternatively, this pathway can be activated by elevating intracellular cAMP.
Activation of the ERK pathway is essential in increased cell division and cell survival. Sustained and constitutive activation of the ERK pathway, however, has been linked to uncontrolled cell proliferation, increased cell survival, and tumor progression. Thus, the ERK has been as an attractive target for cancer chemotherapy in the past few years (Sebolt-Leopold and Herrera, 2004). Given its physiological and pathological importance, assessment of ERK phosphorylation has been broadly performed in both basic research and drug discovery. Most assays for the measurement of ERK phosphorylation use the antibody-based detection methods, such as western blot and ELISA. These assays require multiple reagent additions with cell wash steps and are not suitable for high throughout screening.
The current cell-based ERK phosphorylation assay was performed using AlphaScreen platform. AlphaScreen is a two bead-based proximity-dependent chemical energy transfer luminescent assay platform. The assay reagents (ERK SureFire(TM) kit) were supplied from TGR BioSciences (Australia). In the presence of specific antibodies, phosphorylated ERK will bring "donor" and "acceptor" beads to a proximity range (<200 nm), and subsequently lead a chemical luminescent reaction upon exciting donor beads with 680 nm laser. To exclude the assay-related false positives, we used a biotinylated rabbit IgG to perform counter-screen. The biotinylated antibody mimics the phosphorylated ERK1/2 for bringing streptavidin coated beads and protein-A coated beads to a proximity range for the AlphaScreen detection.
NCGC Assay Protocol Summary:
HEK293 cells stably expressing type-1 vasopressin receptor (V1b) were maintained in DMEM medium (Invitrogen, Carlsbad, CA) at 37C under a humidified atmosphere containing 5% CO2 and 95% air. The medium contained 10% FBS, 2 mM L-glutamine, non-essential amino acid, pyruvate and 50 U/ml penicillin and 50 ug/ml streptomycin (Invitrogen). The aliquots of frozen cells were stored at -135C and used for the compound screening. All compounds were screened as titrations from 0.6 nM to 46 uM final concentration. Vasopressin was used to stimulate the ERK phosphorylation pathway. The ERK phosphorylation in cells was determined using an AlphaScreen assay kit provided by PerkinElmer. Data were normalized to the controls for basal activity (DMSO only) and 100% activation (25 nM vasopressin). AC50 values were determined from concentration-response data modeled with the standard Hill equation.
(1) Seed 4 ul/well of resuspended frozen HEK293 cells containing 2000 cells in white 1536-well plates for overnight with 1% FBS at 37C under a humidified atmosphere containing 5% CO2 and 95% air.
(2) Add 23 nL compounds in DMSO solution. The final titration was 0.6 nM to 46 uM.
(3) Incubate at 37C for 30 min.
(4) Dispense 0.5uL vasopressin (25 nM in final)
(5) Incubate at 37C for 5 min.
(6) Dispense 0.5uL of 1:2 diluted 5x lysis buffer.
(7) Incubate at 37C for 10 min.
(8) Dispense 1.5uL of mixture of activation buffer and reaction buffer with AlphaScreen beads (streptavidin donor beads and protein-A acceptor beads, 10 ng/well for each).
(9) Incubate at room temperature for 5 hr.
(10) Detect the assay plate in an EnVision plate reader (PerkinElmer) using the AlphaScreen detection mode.
[…]
% is set by controls: 0 for no effect and ±100 for the full control effect; potency is the fitted concentration of half-maximal effect.

Structure (SMILES)	activity, negative = inhibition	Potency
Cn1nnnc1SCC(=O)N1CCN(C(c2ccccc2)c2ccccc2)CC1	2.32%	
CC1CC[C@@]23CCC4(C)[C@@]5(C)CCC6C(C)(C)C(O)CC[C@@]6(C)C5C=C[C@@]4(OC2=O)C3C1C (some centres not stated)	10.4%	
N#Cc1cccc(-c2ccc3ncnc(NCc4cccs4)c3c2)c1	-25.3%	
Cc1ccc(S(=O)(=O)NC(=O)NN2C[C@H]3CCC[C@@H]3C2)cc1		inactive
Cc1nc2nc(SCC(=O)NCc3ccco3)nn2c(C)c1Cc1ccccc1	21.2%	
COc1cc(-c2nn3c(-c4cccc(C)c4)nnc3s2)cc(OC)c1OC	-16.6%	
COC(=O)[C@@H]1C[C@H]2CC[C@H](O)C[C@H]2N1Cc1ccc(N2CCN(C)CC2)cc1	11.9%	
Cc1ccc(-n2ncc3c(N4CCN(c5ccc(F)cc5)CC4)ncnc32)c(C)c1	-27.4%	
O=C(O)CS(=O)c1ccc2c3c(cccc13)C(=O)c1ccccc1-2 (configuration not stated)	22.7% [at 11.5 µM]	
C[C@@H]1/C=C\CC(=O)OC[C@H]2O[C@@H](C=C[C@@H]2O)[C@H](C)/C=C\CC(=O)OC[C@H]2O[C@H]1C=C[C@@H]2O	20.6% [at 11.5 µM]	
CCOC(=O)c1cnc(SCC(=O)NCc2ccco2)nc1N		25.1 µM (active)
CN(C)/C=N/c1cc(=O)n(C)c(=O)n1CC1CC1	0.0595%	
CC1(C)SC2C(NC(=O)COc3ccccc3)C(=O)N2C1C(=O)O (configuration not stated)	5.65%	
CO[C@H]1COC(=O)C/C=C\[C@H](C)COC(=O)[C@@H](OCc2ccccc2)/C=C\[C@@H]1C	0.999% [at 11.5 µM]	
CCCOC(=O)C1=C(C)NC2=C(C(=O)C(C(=O)OC)C(C)C2)C1c1ccc(N(C)C)cc1 (configuration not stated)	-12.3%	
COc1ncc2nc(-c3ccc(Cl)cc3)c(=O)n(C)c2n1	-0.77%	
CN(CCOc1ccc(CC2SC(=O)NC2=O)cc1)c1ccccn1 (configuration not stated)	23.1%	
CCCn1c(-c2ccc(F)cc2)nc2c(NC3CCN(Cc4ccccc4)C3)nc(C)nc21 (configuration not stated)	-14.2%	
N#CCC(=O)NC(=O)NCC1CC1	12.1%	
CC(C)CO/N=C1/C[C@@H](O)[C@@H](O)[C@@H]2[C@@H]3C(=O)N(C[C@@H]4CCCO4)C(=O)[C@H]3CC[C@@H]12	8.6% [at 11.5 µM]	
COC(=O)[C@@]1(Cc2ccccc2)[C@H]2c3cc(C(=O)N4CCCC4)n(Cc4ccc(C)o4)c3C[C@H]2CN1C(=O)c1ccccc1	-4.58%	
O=C(CSc1nnc(-c2cccnc2)n1Cc1ccco1)c1ccc(Cl)c(Cl)c1	10.5%	
O=c1c(-c2ccc(F)cc2)nc2cnc(N3CCOCC3)nc2n1-c1ccccc1	-29%	
CCn1c(COc2ccc(OC)cc2)nnc1SCC(=O)Nc1cc(OC)ccc1OC	-28%	

Structure (SMILES)	activity, negative = inhibition	Potency
O=C(CSc1nnc(-c2cnccn2)n1Cc1ccco1)c1ccc(Cl)c(Cl)c1	-26.5%	
Oc1c(CN2CCOCC2)ccc(CN2CCOCC2)c1O	-4.14% [at 11.5 µM]	
CCC(C)(C)N=C(NC#N)Nc1cccnc1	-7.8%	
NCCCNCCCCN(CCCN)/[N+]([O-])=N/O	-1.46%	
COc1ccc(-c2nc3cnc(N(C)C)nc3n(Cc3cccs3)c2=O)cc1	31%	
Cc1cc(/C=N/n2cnnc2)c(C)n1-c1ccc2ncccc2c1		15.8 µM (active)
COCCn1c(=O)c(-c2cccc(F)c2)nc2cncnc21	-9.32%	
CN(C)CCc1c[nH]c2ccc(Cn3cncn3)cc12	20.1%	
Cc1ccc(/C(=C/CN2CCCC2)c2ccccn2)cc1		inactive
O=C(O)c1c(Br)c(Br)c(Br)c(Br)c1C1c2ccc(O)cc2Oc2cc(O)ccc21	-24.2% [at 11.5 µM]	
C=C(C)C1CC=C(CO)CC1 (configuration not stated)	22.5%	
COc1ccc(CC(=O)Nc2ccc(-c3nnc(-c4ccccc4)o3)cc2)cc1		inactive
CCC[C@@H]1C[C@@]1(CCC)[C@@H](NC(=O)c1ccccc1)c1ccc(C(=O)OC)cc1	23.3%	
Fc1ccc(-c2nnc3sc(-c4ccc5c(c4)OCO5)nn23)cc1	6.41%	
Cc1cc(C)cc(N)c1	7.96%	
CO[C@H]1COC(=O)[C@@H](OCc2ccccc2)/C=C\[C@H](C)[C@@H](OC)COC(=O)[C@H](OCc2ccccc2)/C=C\[C@@H]1C	30% [at 11.5 µM]	
COc1ccc2c3c1OC1CC(O)C=C[C@@]31CCN(C)C2 (some centres not stated)	14%	
C/C(=C\C(=O)c1ccccc1)Nc1cccc(O)c1		7.94 µM (active)
Nc1ncn(C2OC(CO)C(O)C2O)c(=O)n1 (configuration not stated)	15.1%	
C[C@@H]1O[C@@H](OC[C@H]2O[C@@H](Oc3c(-c4cccc(O)c4O)oc4cc(O)cc(O)c4c3=O)[C@H](O)[C@@H](O)[C@@H]2O)[C@H](O)[C@H](O)[C@H]1O	-17.5%	
N#C/C(=C\c1ccc(O)c(O)c1)C(N)=O	-23.1%	
COc1ccccc1N1CCN(CCN2C(=O)c3ccccc3C(C)(C)C2=O)CC1	-25.3%	
CCNc1ncc2ncc(=O)n(Cc3cccc(OC)c3)c2n1	-28.5%	

Reference: PubChem BioAssay AID995 (National Center for Advancing Translational Sciences (NCATS), 2007)
